Our source for the growth inhibition, inhibition and outcome values is PubChem BioAssay.

Unmarked numbers belong to inactive results. For some of these results: Results with a measured potency or affinity are listed apart. Activity calls are given as the source filed them. Unless noted, no rule for the calls is given here.

Assay [1] is described as follows: antimalarial activity against Dd2 strain (AID 2302;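 active = growth inhibition above 50% at the single 2 µM test dose, taken to imply half-maximal potency below 2 µM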;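 also: 0% = DMSO untreated growth and 100% = chloroquine plus artemisinin killed control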). To be noted: P. falciparum Dd2 in RBCs, LDH growth readout, 72 h; at 2 µM; stronger effect = higher value.
Assay [2] in a line: HepG2 cytotoxicity, primary screen, cytotoxicity control for P. falciparum antimalarial project, cell-based, ATP luminescence (AID 2303;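 active = inhibition above 50%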;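 also: 0% = DMSO wells and 100% = digitonin-killed cells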). To be noted: HepG2 viability, 24-48 h, at 10 µM, stronger effect = higher value.
For assay [3], the target named is L-lactate dehydrogenase (Plasmodium falciparum (isolate CDC / Honduras)) (UniProt Q27743). In words: PfLDH activity inhibition – cell lysate, 3D7 strain, counter-screen for P. falciparum growth inhibition project (AID 2304).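 Also: 0% = vehicle and 100% = reference inhibitor.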 To be noted: P. falciparum 3D7 crude extract, LDH APAD/NBT absorbance; at 2 µM; stronger effect = higher value.
Assay [4] can be described thus: inhibition of 3D7 malaria parasite growth – strain 3D7 (AID 2306).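 Also: 0% = DMSO wells and 100% = chloroquine plus artemisinin control wells.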 To be noted: P. falciparum 3D7 erythrocytic growth, LDH absorbance, 72 h; at 2 µM; stronger effect = higher value.
Assay [5] deals with Calcium-dependent protein kinase 1 (Plasmodium falciparum (isolate 3D7)) (UniProt P62344). In words: PfCDPK1 kinase inhibitors, biochemical, TCAMS library (AID 1159585; cut-off not given, nearly all actives have IC50 up to about 0.98 µM;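 also: inhibitors leave more ATP so luminescence rises with inhibition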). To be noted: recombinant PfCDPK1, Kinase-Glo ATP depletion luminescence. (In general: Kinase-Glo measures the ATP left after a reaction by luminescence.)
Assay [6] has as its target Plasmodium falciparum protein kinase 6 (PK6, PF3D7_1337100) (UniProt Q8IDW1). Nature of the assay: PfPK6 kinase inhibitors, biochemical, TCAMS library (AID 1159586). To be noted: recombinant PfPK6, Kinase-Glo ATP depletion luminescence.
For assay [7], the target named is Protein kinase 7 (PK7), Plasmodium falciparum 3D7 (PF3D7_0213400) (UniProt Q7YTF7). Nature of the assay: inhibition of Plasmodium PK7 catalytic activity – biochemical, TCAMS antimalarial set, Kinase-Glo luminescence (AID 1159587). To be noted: recombinant PfPK7, Kinase-Glo ATP depletion luminescence.
The target in assay [8] is Calcium-dependent protein kinase 4 (Plasmodium falciparum (isolate 3D7)) (UniProt Q8IBS5). In words: PfCDPK4 kinase inhibitors, biochemical, TCAMS library (AID 1159588; cut-off not given, nearly all actives have IC50 up to about 0.91 µM). To be noted: recombinant PfCDPK4, Kinase-Glo ATP depletion luminescence.
Chain of Calcium-dependent protein kinase 4 (Plasmodium falciparum (isolate 3D7)) (Q8IBS5 whole entry, looked up): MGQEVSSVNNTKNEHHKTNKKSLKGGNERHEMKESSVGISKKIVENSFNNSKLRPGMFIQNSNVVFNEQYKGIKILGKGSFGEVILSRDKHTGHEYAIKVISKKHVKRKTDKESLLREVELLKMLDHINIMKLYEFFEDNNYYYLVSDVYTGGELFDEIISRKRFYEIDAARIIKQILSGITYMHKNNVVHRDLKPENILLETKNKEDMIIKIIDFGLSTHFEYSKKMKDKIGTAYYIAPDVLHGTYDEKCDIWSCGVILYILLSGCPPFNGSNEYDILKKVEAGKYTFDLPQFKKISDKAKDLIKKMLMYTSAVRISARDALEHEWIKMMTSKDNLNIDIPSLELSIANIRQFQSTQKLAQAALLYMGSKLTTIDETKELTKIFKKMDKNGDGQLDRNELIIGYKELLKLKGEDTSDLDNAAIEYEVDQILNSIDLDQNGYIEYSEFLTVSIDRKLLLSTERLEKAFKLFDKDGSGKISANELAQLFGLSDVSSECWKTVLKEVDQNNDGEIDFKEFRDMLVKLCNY

Chain of Calcium-dependent protein kinase 1 (Plasmodium falciparum (isolate 3D7)) (P62344 whole entry, looked up): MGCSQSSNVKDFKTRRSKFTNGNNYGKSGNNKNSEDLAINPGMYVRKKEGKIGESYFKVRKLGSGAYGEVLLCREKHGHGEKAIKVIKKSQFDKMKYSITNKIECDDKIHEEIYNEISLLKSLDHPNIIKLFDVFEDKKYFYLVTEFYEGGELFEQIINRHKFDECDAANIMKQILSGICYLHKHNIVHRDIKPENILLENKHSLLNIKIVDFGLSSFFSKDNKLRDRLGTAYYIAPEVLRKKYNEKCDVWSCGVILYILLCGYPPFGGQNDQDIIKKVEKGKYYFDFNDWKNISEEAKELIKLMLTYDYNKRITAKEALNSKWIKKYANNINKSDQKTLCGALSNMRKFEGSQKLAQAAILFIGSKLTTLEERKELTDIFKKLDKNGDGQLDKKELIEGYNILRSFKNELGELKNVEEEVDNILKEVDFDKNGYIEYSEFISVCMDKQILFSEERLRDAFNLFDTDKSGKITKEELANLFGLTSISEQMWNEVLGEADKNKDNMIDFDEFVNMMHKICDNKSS
Chain of Plasmodium falciparum protein kinase 6 (PK6, PF3D7_1337100) (Q8IDW1 1-305): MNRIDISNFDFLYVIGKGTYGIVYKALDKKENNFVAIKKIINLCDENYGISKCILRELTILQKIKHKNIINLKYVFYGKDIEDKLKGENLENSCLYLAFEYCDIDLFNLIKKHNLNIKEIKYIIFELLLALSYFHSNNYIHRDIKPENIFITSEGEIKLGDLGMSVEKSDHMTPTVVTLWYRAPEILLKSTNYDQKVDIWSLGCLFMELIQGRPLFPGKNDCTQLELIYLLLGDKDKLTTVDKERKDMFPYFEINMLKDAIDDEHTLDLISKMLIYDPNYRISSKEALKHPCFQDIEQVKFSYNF
Chain of Protein kinase 7 (PK7), Plasmodium falciparum 3D7 (PF3D7_0213400) (Q7YTF7 1-343): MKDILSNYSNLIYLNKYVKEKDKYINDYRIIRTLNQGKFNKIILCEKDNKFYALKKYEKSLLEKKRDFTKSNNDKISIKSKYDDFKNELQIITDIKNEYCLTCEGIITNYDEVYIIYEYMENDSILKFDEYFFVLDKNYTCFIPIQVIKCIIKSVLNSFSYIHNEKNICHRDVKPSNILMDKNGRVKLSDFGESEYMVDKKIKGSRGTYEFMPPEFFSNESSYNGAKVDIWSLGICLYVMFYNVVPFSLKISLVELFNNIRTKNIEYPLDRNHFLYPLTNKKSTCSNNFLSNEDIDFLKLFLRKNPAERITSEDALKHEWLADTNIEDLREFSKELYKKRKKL
Chain of L-lactate dehydrogenase (Plasmodium falciparum (isolate CDC / Honduras)) (Q27743 whole entry, looked up): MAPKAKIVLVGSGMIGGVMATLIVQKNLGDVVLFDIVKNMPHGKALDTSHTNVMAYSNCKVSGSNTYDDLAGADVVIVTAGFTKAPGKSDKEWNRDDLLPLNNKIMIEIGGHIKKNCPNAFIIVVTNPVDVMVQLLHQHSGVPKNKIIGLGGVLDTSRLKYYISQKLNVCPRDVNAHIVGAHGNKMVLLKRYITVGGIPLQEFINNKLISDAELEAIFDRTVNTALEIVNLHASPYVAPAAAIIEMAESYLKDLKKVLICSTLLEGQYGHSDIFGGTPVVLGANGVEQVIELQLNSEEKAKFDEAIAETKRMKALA

With `CCNc1cc(C(=O)N[C@@H](Cc2ccccc2)[C@H](O)CNCc2cccc(-c3cncnc3)c2)cc(N2CCCC2=O)c1`, the figures for the growth inhibition in assay [1] and in assay [4] were 96% (active) and 97% (active), respectively. Also, the figures for the inhibition in assay [2] and in assay [3] were 5% and 2%, respectively. For the same compound, the result in assay [5], in assay [6], in assay [7] and in assay [8] was inactive.

Take `Cc1cccc(C(O)CNc2ccnc(Nc3cccc(-c4csc(C)n4)c3)n2)c1` (stereo not given): the growth inhibition in assay [1] was 88% (active); in assay [4], 99% (active). Besides, the inhibition (usually the relative decrease from the control value, in per cent) in assay [2] is 29%; in assay [3], 2%. Also, the result in assay [5], in assay [6], in assay [7] and in assay [8] was inactive.

Consider `N#Cc1ccc2c(c1)CCN(CCC1CCC(NC(=O)/C=C/c3ccc(Cl)c(Cl)c3)CC1)CC2` (stereo not given), for which the growth inhibition in assay [1] was 51% (active); in assay [4], 100% (active). The figures for the inhibition in assay [2] and in assay [3] were 31% and -11%, respectively. For the same compound, the outcome in assay [5], in assay [6], in assay [7] and in assay [8] was inactive.

With `COc1ccc2ncc(F)c(CCN3CCC[C@H](CNCc4ccc5c(n4)NC(=O)CS5)C3)c2n1`, the growth inhibition in assay [1] was 34%; in assay [4], 96% (active). The inhibition in assay [2] is 16%; in assay [3] it was 3%. The outcome in assay [5], in assay [6], in assay [7] and in assay [8] was inactive.

For `Nc1nc(N)c2c(ccc3c2ccn3C2C=CCCC2)n1` (stereo not given), the growth inhibition in assay [1] is 65% (active); in assay [4], 94% (active). The inhibition in assay [2] is 68% (active); in assay [3] it was -2%. For the same compound, the result in assay [5], in assay [6], in assay [7] and in assay [8] was inactive.

With `COc1ccc2nccc([C@@H](O)CN3CCC(NC(=O)/C=C/c4cccc(NC(C)=O)c4)CC3)c2c1`, the growth inhibition was 60% (active) in assay [1] and 90% (active) in assay [4]. The inhibition in assay [2] was 5%; in assay [3] it was 0%. The outcome in assay [5], in assay [6], in assay [7] and in assay [8] was inactive.

Take `Cc1csc(-c2nonc2NC(=O)COc2ccccc2C(C)C)n1`: the growth inhibition is 85% (active) in assay [1] and 90% (active) in assay [4]. The inhibition in assay [2] is 14%; in assay [3], -1%. Also, the outcome in assay [5], in assay [6], in assay [7] and in assay [8] was inactive.

Take `CC(C)Cc1nc(N)nc(N)c1-c1ccc(Cl)cc1`: the growth inhibition in assay [1] is 3%; in assay [4] it was 96% (active). Further, the inhibition in assay [2] was 5%; in assay [3], 6%. In addition, the result in assay [5], in assay [6], in assay [7] and in assay [8] was inactive.

With `O=C1CCCN1CCCNCc1cccc(-c2cccc(-c3nc4ccc(F)cc4[nH]3)c2)c1`, the results for the growth inhibition in assay [1] and in assay [4] were 69% (active) and 100% (active), respectively. For the same compound, the inhibition in assay [2] was 6%; in assay [3], -3%. Also, the result in assay [5], in assay [6], in assay [7] and in assay [8] was inactive.

Turning to `CCCCCOc1ccc(C(O)C(CN2CCCCC2)c2ccccc2)cc1` (stereo not given), the growth inhibition in assay [1] was 95% (active); in assay [4], 98% (active). The inhibition in assay [2] is 11%; in assay [3] it was 5%. The outcome in assay [5], in assay [6], in assay [7] and in assay [8] was inactive.

For the compound `C[C@@H]1CN(c2ccnc3ccc(Sc4ccc(Oc5ccccc5)cc4)cc23)C[C@H](C)N1`, the growth inhibition is 99% (active) in assay [1] and 100% (active) in assay [4]. The inhibition is 33% in assay [2] and 7% in assay [3]. In addition, the result in assay [5], in assay [6], in assay [7] and in assay [8] was inactive.

Regarding `O=C(NCc1cc2c(cc1Cl)OCO2)c1ccc(CNC2CCN(Cc3ccccc3)CC2)cc1`, the growth inhibition was 47% in assay [1] and 100% (active) in assay [4]. The inhibition is 11% in assay [2] and -3% in assay [3]. The result in assay [5], in assay [6], in assay [7] and in assay [8] was inactive.

For `O=C(Cc1cn(-c2ccccc2)nc1-c1ccc(Cl)cc1)Nc1nccs1`, the growth inhibition in assay [1] is 8%; in assay [4], 88% (active). The inhibition was 9% in assay [2] and 1% in assay [3]. In addition, the result in assay [5], in assay [6], in assay [7] and in assay [8] was inactive.

Regarding `O=C(CN1CCC(NCc2cnc(-c3ccc(Cl)cc3)[nH]2)CC1)N1CCc2ccccc21`, the growth inhibition in assay [1] was 5%; in assay [4] it was 100% (active). Moreover, the figures for the inhibition in assay [2] and in assay [3] were 11% and -8%, respectively. Further, the result in assay [5], in assay [6], in assay [7] and in assay [8] was inactive.

Consider `O=C(Nc1ccc(-c2ccc(-c3nc4ccccc4[nH]3)s2)cc1)c1ccncc1`, for which the growth inhibition in assay [1] is 95% (active); in assay [4], 94% (active). For the same compound, the inhibition was 21% in assay [2] and -5% in assay [3]. Besides, the result in assay [5], in assay [6], in assay [7] and in assay [8] was inactive.

With `O=C(NCCCNc1nc2ccccc2[nH]1)c1cccc(OC(F)(F)F)c1`, the growth inhibition in assay [1] was 27%; in assay [4], 102% (active). The results for the inhibition in assay [2] and in assay [3] were 12% and -2%, respectively. Also, the outcome in assay [5], in assay [6], in assay [7] and in assay [8] was inactive.

Consider `COc1ccccc1CNc1nc(Nc2ccccc2C)nc2ccccc12`, for which the figures for the growth inhibition in assay [1] and in assay [4] were 67% (active) and 101% (active), respectively. In addition, the inhibition in assay [2] was 24%; in assay [3], -1%. For the same compound, the result in assay [5], in assay [6], in assay [7] and in assay [8] was inactive.

Turning to `COc1ccc(CN2CCC2=O)c(OC)c1`, the growth inhibition is 96% (active) in assay [1] and 98% (active) in assay [4]. For the same compound, the inhibition in assay [2] is 0%; in assay [3] it was -6%. Moreover, the result in assay [5], in assay [6], in assay [7] and in assay [8] was inactive.

On to `CCCCOC(=O)C1=C(C)NC2=C(C(=O)CC(c3ccc(OC)c(OC)c3)C2)C1c1ccc(O)cc1` (stereo not given), for which the growth inhibition in assay [1] was 75% (active); in assay [4], 90% (active). Moreover, the values for the inhibition in assay [2] and in assay [3] were -6% and 2%, respectively. The outcome in assay [5], in assay [6], in assay [7] and in assay [8] was inactive.

For the compound `COc1cc2ccccc2c(OC)c1CNCCCCCCNCc1c(OC)cc2ccccc2c1OC`, the growth inhibition in assay [1] was 91% (active); in assay [4], 93% (active). The inhibition was 100% (active) in assay [2] and 0% in assay [3]. The result in assay [5], in assay [6], in assay [7] and in assay [8] was inactive.
